Results filed as inconclusive are left out. Activity calls are given as the source filed them. Unless noted, calls come from the whole dose curve; as a rule, active = well fitted curve in the direction sought with a large enough effect in the repeat runs; inconclusive = weak or mixed curves; inactive = no such curve, though single readings can be large; an effect the other way counts as inactive or inconclusive.
How the values were obtained:
[1] = qHTS assay to identify small molecule agonists of the peroxisome proliferator-activated receptor delta (PPARd) signaling pathway - cell viability counter screen (AID 743211); note: nearly all actives have a fitted effect of over 55% in size
How it was run: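 Multiplexed format: after the 2 h room-temperature LiveBLAzer B/G FRET step, CellTiter-Glo was added to the same wells. Luminescence after 30 min gave cell viability; compound exposure was 17 h at 37C.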

[2] = target: Peroxisome proliferator-activated receptor delta (Homo sapiens) (UniProt Q03181); assay: qHTS assay to identify small molecule agonists of the peroxisome proliferator-activated receptor delta (PPARd) signaling pathway (AID 743212; calls by dose curve)
Peroxisome proliferator-activated receptor delta (Homo sapiens), sequence (Q03181 whole entry, looked up): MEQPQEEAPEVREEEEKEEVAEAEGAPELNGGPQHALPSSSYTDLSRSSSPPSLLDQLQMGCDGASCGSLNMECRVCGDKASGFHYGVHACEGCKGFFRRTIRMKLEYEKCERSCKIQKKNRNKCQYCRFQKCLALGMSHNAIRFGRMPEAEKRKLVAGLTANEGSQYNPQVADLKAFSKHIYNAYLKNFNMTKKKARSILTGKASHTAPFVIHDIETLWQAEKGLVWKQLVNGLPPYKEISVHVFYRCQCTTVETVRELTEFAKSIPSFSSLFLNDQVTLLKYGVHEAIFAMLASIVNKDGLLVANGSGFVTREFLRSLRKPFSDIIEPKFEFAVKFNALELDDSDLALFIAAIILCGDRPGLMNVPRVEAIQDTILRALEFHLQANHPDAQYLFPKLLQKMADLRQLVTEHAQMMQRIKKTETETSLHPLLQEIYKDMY
How it was run: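 HEK293H UAS-bla reporter cells, human PPARd system; compounds delivered in DMSO after 5 h plating, then at 37 C. Beta-lactamase FRET read, 2 h RT substrate step.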

[3] = target: Peroxisome proliferator-activated receptor delta (Homo sapiens) (UniProt Q03181); assay: qHTS assay to identify small molecule antagonists of the peroxisome proliferator-activated receptor delta (PPARd) signaling pathway (AID 743215; active = well fitted inhibition curve with a large enough effect in the signal ratio in the repeat runs, not every such curve was filed as active; the % refers to the signal ratio; note: series mostly up to about 62 µM)
How it was run: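 Inhibition of L165041-driven (300 nM final) PPARd signaling is scored in HEK293H UAS-bla cells. Exposure lasts 17 h at 37 C; beta-lactamase activity is then read by FRET substrate fluorescence after 2 h at room temperature.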

[4] = qHTS assay to identify small molecule agonists of the farnesoid-X-receptor (FXR) signaling pathway - cell viability counter screen (AID 743218); note: nearly all actives have a fitted effect of over 45% in size
How it was run: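 Cytotoxicity counter-screen run in parallel, same wells: FXR-UAS-bla HEK 293T cells dosed 16 h at 37 C, viability read by CellTiter-Glo luminescence after 30 min at room temperature.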

[5] = target: Bile acid receptor (Homo sapiens) (UniProt Q96RI1); assay: qHTS assay to identify small molecule agonists of the farnesoid-X-receptor (FXR) signaling pathway (AID 743220; active = well fitted activation curve with a large enough effect in the signal ratio in the repeat runs, not every such curve was filed as active; the % refers to the signal ratio)
Bile acid receptor (Homo sapiens), sequence (Q96RI1 whole entry, looked up): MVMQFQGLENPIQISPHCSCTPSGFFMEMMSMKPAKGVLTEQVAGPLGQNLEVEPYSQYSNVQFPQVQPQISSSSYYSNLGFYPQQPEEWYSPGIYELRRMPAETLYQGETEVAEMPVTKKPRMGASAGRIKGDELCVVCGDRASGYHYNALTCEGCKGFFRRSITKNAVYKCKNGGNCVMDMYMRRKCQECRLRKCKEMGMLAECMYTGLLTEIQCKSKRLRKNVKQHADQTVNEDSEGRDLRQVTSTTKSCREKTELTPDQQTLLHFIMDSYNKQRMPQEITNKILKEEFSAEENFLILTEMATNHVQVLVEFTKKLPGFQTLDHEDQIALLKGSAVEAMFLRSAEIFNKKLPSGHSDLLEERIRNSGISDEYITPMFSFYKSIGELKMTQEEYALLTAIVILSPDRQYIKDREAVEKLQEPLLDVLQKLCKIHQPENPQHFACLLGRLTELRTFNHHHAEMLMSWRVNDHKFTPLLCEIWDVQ
How it was run: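 Beta-lactamase reporter under UAS control in GeneBLAzer FXR HEK 293T cells (5000/well) measured with LiveBLAzer FRET substrate after 2 h at room temperature. Compound exposure lasted 16 h at 37C.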

[6] = qHTS assay to identify small molecule antagonists of the farnesoid-X-receptor (FXR) signaling pathway - cell viability counter screen (AID 743221; active = well fitted cell-killing curve with a large enough effect in the repeat runs, not every such curve was filed as active; note: nearly all actives have a fitted effect of over 50% in size)
How it was run: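 CellTiter-Glo, 30 min RT, luminescence; same wells as the LiveBLAzer FRET read. Cells: FXR-UAS-bla HEK 293T. Treatment: compound with chenodeoxycholic acid 50 uM final, 16 h at 37 C.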

[7] = target: Vitamin D3 receptor (Homo sapiens) (UniProt P11473); assay: qHTS assay to identify small molecule agonists of the vitamin D receptor (VDR) signaling pathway (AID 743222; calls by dose curve)
Vitamin D3 receptor (Homo sapiens), sequence (P11473 whole entry, looked up): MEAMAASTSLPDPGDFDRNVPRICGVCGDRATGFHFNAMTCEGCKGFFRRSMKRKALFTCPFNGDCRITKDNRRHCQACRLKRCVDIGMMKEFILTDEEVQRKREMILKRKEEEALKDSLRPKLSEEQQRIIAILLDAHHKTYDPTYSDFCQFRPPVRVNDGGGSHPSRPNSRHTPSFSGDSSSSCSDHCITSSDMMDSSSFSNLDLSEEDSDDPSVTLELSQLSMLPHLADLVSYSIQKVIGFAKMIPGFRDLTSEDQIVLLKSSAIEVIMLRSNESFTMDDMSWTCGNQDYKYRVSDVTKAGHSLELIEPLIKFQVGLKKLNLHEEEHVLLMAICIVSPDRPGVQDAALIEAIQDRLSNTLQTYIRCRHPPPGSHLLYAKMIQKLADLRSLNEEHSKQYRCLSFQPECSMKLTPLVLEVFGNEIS
How it was run: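 Quantitative HTS agonist-mode screen: compounds in DMSO were pin-transferred onto VDR-bla cells and incubated 16 h at 37C, 5% CO2. Reporter activity was detected with LiveBLAzer B/G FRET substrate after 2 h at room temperature.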

[8] = qHTS assay to identify small molecule antagonists of the vitamin D receptor (VDR) signaling pathway - cell viability counter screen (AID 743225); note: nearly all actives have a fitted effect of over 50% in size
How it was run: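 Cytotoxicity toward the VDR-bla HEK 293T line was scored by ATP-based CellTiter-Glo luminescence, read in the wells already used for the beta-lactamase readout after 16 h compound treatment under 3 nM 1-alpha,25-dihydroxyvitamin D3 stimulation.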

[9] = qHTS assay to identify small molecule agonists of the NFkB signaling pathway (AID 1159509; active = well fitted curve in the direction sought with a large enough effect in the signal ratio in the repeat runs, not every such curve was filed as active; the % refers to the signal ratio; note: series mostly up to about 61 µM)
How it was run: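 NFkB-bla ME-180 cells with a beta-lactamase reporter under an NF-kB response element were plated overnight, treated with compounds in DMSO for 5 hr at 37 C, then loaded with FRET substrate for 1.5 hr at room temperature.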

[10] = qHTS assay to identify small molecule agonists of the NFkB signaling pathway - cell viability counter screen (AID 1159515; calls by dose curve; note: series mostly up to about 61 µM; nearly all actives have a fitted effect of over 55% in size)
How it was run: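 Multiplexed viability readout: after the 5 hr compound exposure and 1.5 hr FRET substrate step, CellTiter-Glo reagent went into the same NFkB-bla ME-180 wells; ATP luminescence was measured after 30 min at room temperature.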

[11] = qHTS assay to identify small molecule agonists of the endoplasmic reticulum stress response signaling pathway (AID 1159516; active = well fitted activation curve with a large enough effect in the signal ratio in the repeat runs, not every such curve was filed as active; the % refers to the signal ratio)
How it was run: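 Tox21 10K library screened in quantitative HTS format on ESRE-bla HeLa cells, a beta-lactamase reporter under ER stress response element control; 5 hr treatment, FRET read.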

[12] = qHTS assay to identify small molecule agonists of the endoplasmic reticulum stress response signaling pathway - cell viability counter screen (AID 1159517; calls by dose curve; note: series mostly up to about 61 µM; nearly all actives have a fitted effect of over 50% in size)
How it was run: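 Cells, HeLa ESRE-bla; density, 1,500/well; dosing, 5 hr at 37 C, 5% CO2; readout, CellTiter-Glo luminescence after 30 min RT.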

[13] = qHTS assay to identify small molecule antagonists of the retinoid-related orphan receptor gamma (ROR-gamma) signaling pathway - cell viability counter screen (AID 1159520); note: nearly all actives have a fitted effect of over 50% in size
How it was run: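 Cytotoxicity was read from cellular ATP (CellTiter-Glo luminescence) after 16 hr at 37 C with 1 uM doxycycline induction. The inducer was added 2 hr after compound transfer to Tet-on ROR gamma CHO cells.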

[14] = target: Nuclear receptor ROR-gamma (Homo sapiens) (UniProt P51449); assay: qHTS assay to identify small molecule antagonists of the retinoid-related orphan receptor gamma (ROR-gamma) signaling pathway (AID 1159521)
How it was run: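 Readout: ONE-Glo luciferase luminescence, 30 min at room temperature. System: Tet-on RORγ CHO, RORE-LUC. Sequence: compound 2 h, doxycycline 1 uM final, 16 h at 37 C.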

[15] = qHTS assay to identify small molecule agonists of the AP-1 signaling pathway - cell viability counter screen (AID 1159525; calls by dose curve; note: nearly all actives have a fitted effect of over 55% in size)
How it was run: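 Luminescent ATP readout (Cell Titer Glo, 30 min RT), normalised to DMSO and tetra n-octyl ammonium bromide controls. Cells were ME-180 AP-1-bla in 0.5% dialyzed FBS Opti-MEM, with a 5 h, 37 °C compound exposure.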

[16] = qHTS assay to identify small molecule antagonists of the peroxisome proliferator-activated receptor delta (PPARd) signaling pathway - cell viability counter screen (AID 743213); note: nearly all actives have a fitted effect of over 50% in size
How it was run: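 Agonist-stimulated (L165041, 300 nM final) HEK293H PPARd UAS-bla cells are exposed to compounds for 17 h at 37 C, and ATP-based luminescence (CellTiter-Glo) from the same wells reports cytotoxicity.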

[17] = target: Vitamin D3 receptor (Homo sapiens) (UniProt P11473); assay: qHTS assay to identify small molecule antagonists of the vitamin D receptor (VDR) signaling pathway (AID 743223; active = well fitted inhibition curve with a large enough effect in the signal ratio in the repeat runs, not every such curve was filed as active; the % refers to the signal ratio)
How it was run: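 After VDR-bla cells are plated and left 4 h at 37C, DMSO-dissolved compounds and 3 nM (final) calcitriol agonist are added. Incubation continues 16 h at 37C; FRET beta-lactamase substrate then develops 2 h at room temperature.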

[18] = qHTS assay to identify small molecule agonists of the AP-1 signaling pathway (AID 1159526; calls by dose curve)
[19] = qHTS assay to identify small molecule agonists of the vitamin D receptor (VDR) signaling pathway - cell viability counter screen (AID 743224)
How it was run: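 Viability is measured in the same wells as the VDR-bla reporter assay: after 16 h compound treatment and 2 h substrate loading, CellTiter-Glo is added and luminescence read 30 min later.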

[20] = target: Bile acid receptor (Homo sapiens) (UniProt Q96RI1); assay: qHTS assay to identify small molecule antagonists of the farnesoid-X-receptor (FXR) signaling pathway (AID 743217; active = well fitted inhibition curve with a large enough effect in the signal ratio in the repeat runs, not every such curve was filed as active; the % refers to the signal ratio)
How it was run: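 Antagonist mode against 50 uM (final) chenodeoxycholic acid stimulation in FXR-bla HEK 293T cells, 16 h at 37 °C. Inhibition detected as reduced beta-lactamase activity via LiveBLAzer B/G FRET fluorescence after 2 h at room temperature.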

Measured: Potency

O=C1OC(c2ccc(O)c(S(=O)(=O)O)c2)(c2ccc(O)c(S(=O)(=O)O)c2)c2c(Br)c(Br)c(Br)c(Br)c21
inactive: [1] | [2] | [3] | [4] | [5] | [6] | [7] | [8] | [9] | [10] | [11] | [12] | [13] | [14] | [15]

CC1CCC(=O)O1 (configuration not stated)
inactive: [1] | [2] | [16] | [3] | [4] | [6] | [17] | [8] | [9] | [10] | [11] | [12] | [13] | [14] | [18]

N#CCNCC#N
inactive: [1] | [2] | [16] | [3] | [4] | [6] | [7] | [19] | [8] | [9] | [10] | [11] | [12] | [13] | [14] | [18]

CC(C1CC1)C(O)(Cn1cncn1)c1ccc(Cl)cc1 (configuration not stated)
inactive: [1] | [2] | [16] | [3] | [6] | [7] | [19] | [9] | [10] | [11] | [12] | [13] | [14] | [18]

COC(=O)C1=CCCN(C)C1
inactive: [1] | [2] | [16] | [3] | [20] | [4] | [5] | [6] | [7] | [17] | [19] | [8] | [9] | [10] | [11] | [12] | [13] | [14] | [15]

CCN(CC)c1nc(C)cc(OP(=S)(OC)OC)n1
inactive: [1] | [2] | [16] | [3] | [6] | [7] | [19] | [8] | [9] | [10] | [11] | [12] | [13] | [14] | [15]

CC1(C)C(=O)NC(=O)NC1=O
inactive: [16] | [4] | [6] | [7] | [8] | [9] | [10] | [11] | [12] | [13] | [14] | [15] | [18]

CC(CCc1ccccc1)NC(C)C(O)c1ccc(O)cc1 (configuration not stated)
inactive: [1] | [2] | [16] | [4] | [6] | [7] | [19] | [8] | [9] | [10] | [11] | [12] | [13] | [14] | [15]

CCN(Cc1ccc(Cl)nc1)/C(=C/[N+](=O)[O-])NC
inactive: [1] | [2] | [16] | [3] | [4] | [6] | [7] | [17] | [8] | [9] | [10] | [11] | [12] | [13] | [14] | [18]

CCCSP(=S)(OCC)Oc1ccc(Cl)cc1Cl (configuration not stated)
inactive: [2] | [16] | [3] | [6] | [7] | [17] | [8] | [9] | [10] | [11] | [12] | [13] | [14] | [15]

CCCCOC(=O)[C@@H](C)Oc1ccc(Oc2ccc(C#N)cc2F)cc1
inactive: [1] | [2] | [16] | [6] | [7] | [17] | [8] | [9] | [10] | [11] | [12] | [13] | [14] | [15]

Nc1cc(Cl)ccc1O
inactive: [2] | [3] | [4] | [6] | [17] | [19] | [8] | [9] | [10] | [11] | [12] | [13] | [14] | [15]

COc1ccc2c(c1OC)CN1CCc3cc4c(cc3C1C2)OCO4 (configuration not stated)
inactive: [16] | [6] | [17] | [19] | [9] | [10] | [11] | [12] | [13] | [14] | [15] | [18]

— PubChem BioAssay (Tox21)
